aSyn UTR act: Activators via SNCA 5'UTR binding, MLPCN; alpha-synuclein 5'UTR reporter, activators screen; activity score, % (tested at 7.5 µM), hits read low; 300,000 compounds, 7.1% hits; AID 1814; in the data active = activity score below about -60%
Hits are given with their value; i = inactive. These entries were drawn from the full list.

SMILES | aSyn UTR act
COc1ccc(-c2csc(Nc3ccccc3)n2)cc1 | -150.4
COC(=O)c1cc(Cl)c(NC(=O)c2cc3ccccc3o2)cc1OC | -154
CCCNC(=O)COCc1cc(-c2ccc3c(c2)OCO3)on1 | -66
Cc1ccc(-c2ccc(SCC(=O)Nc3nonc3C)nn2)cc1 | -87
Cc1oncc1-c1csc(-c2ccccc2)n1 | -82.0
N#C/C(C(=O)c1ccccc1)=C1/CCCCCN1 | -112.9
Nc1[nH]c(N=NC(=O)c2ccc(F)cc2)c2ccccc12 | -147.1
COc1ccccc1OCC(=O)Nc1cccc(-c2nnc(-c3ccco3)o2)c1 | -87
CCCCN(C(=O)NC(=O)Nc1cccc(C)c1C)S(C)(=O)=O | -92
CC(=NC1CCCCC1)C1=C(O)c2ccccc2C1=O | -121
COc1ccccc1NC(=O)c1ccc2nsnc2c1 | -112
O=c1oc2ccccc2cc1-c1cn2ccccc2n1 | i
Cc1ccccc1Nc1ncnc2c1cnn2-c1ccccc1 | -112
CC1(C)Cc2nc3nc(SCC(=O)Nc4ccccc4)nc(N)c3cc2CO1 | -68
Cc1cc(C(=O)N/N=C\c2cc(C(C)(C)C)ccc2O)n[nH]1 | i
Cc1ccsc1/C=N/Nc1nc(Cl)c(Cl)cc1Cl | -161.6
CCCOc1ccc(CSc2nc3ccccc3[nH]2)cc1 | -126.6
Cc1csc(SCC(=O)c2c(N)n(C)c(=O)n(C)c2=O)n1 | -118
CC(C)(C)c1cc(NC(=O)Nc2ccccc2)no1 | -197
COc1nc(-c2ccccc2)nnc1-c1ccccc1 | -124
CCC(C)/C(C)=N/NC(=O)c1ccc(CSc2nc3ccccc3s2)cc1 (stereo not drawn) | -156
Cc1cc(C)nc(NC(=O)/C=C/c2ccc(Cl)cc2Cl)c1 | -129
Cc1cccc(Nc2nn3c(=O)c4ccccc4nc3s2)c1 | -160
CCCCNC(=S)Nc1ccc(SC(F)F)cc1 | -163.7
CC(=C/c1ccc(C(C)C)cc1)/C=N/NC(=O)c1ccncc1 | -110
SMILES | aSyn UTR act
Cc1cc(NC(=O)Nc2ccc(Cl)cc2)no1 | -110
CCCOc1ccc(C2=NNC(=O)CC2)cc1 | i
COc1ccc(NC(=O)c2cccc3ccccc23)cc1 | -96
O=C(Nc1nc(-c2ccccc2)cs1)c1ccccc1NS(=O)(=O)c1ccc(F)cc1 | i
Cc1cc(C)c(C#N)c(SCC(=O)Nc2ccc3c(c2)OCO3)n1 | -145
Cc1c(C(=O)NC2=NCCS2)oc2ccccc12 | -62
Cc1ccc(-c2ccc(SCC(=O)Nc3ccc4c(c3)OCCO4)nn2)cc1 | -98
Cc1cccc(CSc2nnc(-c3ccco3)n2C)c1 | -70
CC(C)c1nnc(NC(=O)c2ccc3c(c2)OCO3)s1 | i
CCCCN1C(=O)/C(=C2\SC(N3CCCCC3)=NC2=O)c2ccccc21 | -149.0
C=CCn1cccc(C(=O)Nc2ccc(C)c(C)c2)c1=O | -124
CC(=O)c1ccc(OCc2cc(C(=O)NC3CCCCC3)no2)cc1 | -81
CCC(=O)Nc1ccc(NC(=O)c2ccco2)c(OC)c1 | -142
O=C(NCC(c1cccs1)N1CCOCC1)c1ccc(Cl)cc1 (stereo not drawn) | -100.1
CC(=O)NC(c1ccccc1)c1nc2ccccc2[nH]1 (stereo not drawn) | -64
Cc1cc(Nc2ccc(Cl)cc2)nc(N)n1 | -111
COc1ccccc1C(=O)Nc1ccc2c(c1)CN(C(=O)CSC)CC2 | -109
O=c1[nH]c2ccccc2n1CCCSc1cnc2ccccc2n1 | -64
COc1ccc(C(=O)N=c2sccn2C)cc1 | -114.5
Cc1ccc(N/C=C(/C#N)c2ccsc2)cc1C | -172.2
Cc1c(NC(=O)c2cc(-n3cnnc3)ccc2Cl)cccc1-c1nc2ccccc2s1 | -90
O=C1NC(c2ccc(Cl)cc2)Nc2ccccc21 (stereo not drawn) | -62
CC(C)(C)c1ccc(/C=C/C(=O)c2ccc(NC3=NCCCS3)cc2)cc1 | -107
Cc1ccc(C2CC(c3ccccc3)=NN2C(=S)Nc2ccccc2)o1 (stereo not drawn) | -65
Cc1ccc(-c2cn(-c3ccccc3)c(SCC(N)=O)n2)cc1C | -67
SMILES | aSyn UTR act
COc1ccc(CNC(=O)c2nc(S(=O)(=O)Cc3ccccc3)ncc2Cl)cc1 | i
CS(=O)(=O)N1CCN(c2ccccc2NC(=O)c2ccc([N+](=O)[O-])o2)CC1 | -123
COc1ccccc1/C=C/C(=O)N1CCC(c2ccccc2)C1 (stereo not drawn) | -176.5
Cc1cccc(CCNc2nc3ccc(C)cc3n3cnnc23)c1 | -156
CCCCc1ccc(NC(=O)CC(C)C)cc1 | -70
N#CC1=C2C=Cc3ccccc3N2CCCC1=O | -74
O=C1NN(c2ccccc2)C(=O)/C1=C/c1coc2ccccc2c1=O | -138
Cc1cc(C(=O)Nc2ccccc2)oc(=O)c1 | -85
Clc1ccc(N=NN2CCOCC2)cc1 | -70
C/C(=N\NC(=O)c1ccccc1Cl)c1ccccn1 | i
CCCCN=C1NN=C(c2cccc([N+](=O)[O-])c2)CS1 | -68
Cc1nc2ccc(NC(=O)N3CCCCC3)cc2s1 | -106
CCN(CC)c1nc(C#N)cc(-c2ccc(OC)cc2)n1 | -69
O=C1N=C(N2CCCCC2)S/C1=C\c1cn[nH]c1-c1ccccc1 | -78.1
CC1CCCN(C(=S)NCCc2ccccc2)C1 (stereo not drawn) | -102
Cc1cc(C)c2sc(NC(=O)C3CC3)nc2c1 | -89
CC(C)c1ccc2c(c1)C1Cc3ccccc3C1N2 (stereo not drawn) | -196
C=CCNC(=O)c1c(Cl)cnn1-c1ccc(C)cc1 | -95
CC(=O)c1csc(Nc2ccccc2Cl)n1 | -121
OC1(c2ccc(Cl)cc2)CCN(Cc2cn[nH]c2-c2ccc(F)cc2)CC1 | i
CN1CCN(c2ccc(NC(=O)Cc3ccccc3)cc2)CC1 | -68
COc1cc2sc3ccc(-c4ccc(N(C)C)nc4)cc3c(=O)c2cc1OC | -141
COCCN1Cc2cccc(C(=O)Nc3cccc(-c4nc5ccccc5[nH]4)c3)c2C1=O | -80
O=[N+]([O-])c1ccc(N2CCN(c3ccccc3F)CC2)nc1 | -66
OC1(c2ccc(Cl)cc2)CCN(Cc2cn[nH]c2-c2ccccc2)CC1 | i
SMILES | aSyn UTR act
CC1(C)Oc2ccc(NC(=O)c3ccco3)cc2O1 | -168
Cc1nc2ccc(NC(=O)c3ccc(Br)o3)cc2s1 | -185.7
COc1ccc(/C(N)=N/OC(=O)CC2CCCCC2)cc1 | -111.3
COc1cc2c(c(OC)c1OC)-c1ccc(N(C)CC(OC)OC)c(=O)cc1[C@@H](NC(C)=O)CC2 | i
COc1ccc(CCn2c(-c3ccccc3)nc3c(c(=O)c4ccccc4n3C)c2=O)cc1 | -86
CCCN1Cc2cccc(C(=O)Nc3ccc(-c4nc5ccccc5[nH]4)cc3)c2C1=O | -62
O=[N+]([O-])c1ncccc1OCc1ccc(Cl)c(Cl)c1 | -121
CN(C)c1ccc(C(=O)c2ccc(N(C)C)c(N)c2)cc1N | -74.4
c1cnc2c(OCc3nc4ccccc4[nH]3)cccc2c1 | -293
CC(=O)C(Sc1nn(C)c(=S)s1)C(=O)Nc1ccccc1 (stereo not drawn) | -99
COc1ccc2oc(-c3ccco3)cc(=O)c2c1 | -129
CCN(CC)S(=O)(=O)c1cccc(C(=O)Nc2ccc3c(c2)OCO3)c1 | -125
CNC(=O)C1CCN(S(=O)(=O)c2c(C)noc2/C=C/c2ccccc2F)CC1 | -69.2
Cc1ccccc1-n1c(SCC(=O)N/N=C/c2c(C)nn(-c3ccccc3)c2C)nc2ccccc2c1=O | i
Cc1ccc(CN2C(=O)/C(=C\c3ccc(C(=O)NCc4cccnc4)cc3)Oc3ccccc32)cc1 | i
COc1ccc(NC(=S)Nc2cccc3cnccc23)cc1 | -72.5
COCCC1CCCCN1C(=O)c1ccc2nc(Cc3ccccc3F)oc2c1 (stereo not drawn) | -131.1
Oc1ccc(-c2csc(NCc3ccco3)n2)cc1 | -176.9
CCCC(=O)Nc1sc(C(=O)Nc2cccc(N)c2)c(C)c1C(=O)OC | -84
Clc1ccc(COc2ccccc2-c2ccnc3ncnn23)cc1 | -75
CCOC(=O)c1cnc(SCCc2ccccc2)nc1N | -102.2
COc1ccccc1-c1cc(C(=O)N2CCOCC2)no1 | -125
O=[N+]([O-])c1ccc(N/N=C/c2cccs2)nc1 | -187

Screening results as filed in PubChem BioAssay.
